In all, about 16,000 sequences were measured (“rpm ratio (pull-down/input)”: median about 0.5, highest 2% from about 5.5 on). What follows is part of a selection rich in the highest values, with near analogues and random picks from the rest.
molecular target: T1, MBP-FoxP3dN (Mus musculus, UniProt Q99JB6 188-423); test: PD-seq (MBP pull-down with sequencing); 20 mM Tris-HCl pH 7.5, 100 mM NaCl, 1.5 mM MgCl2, 0.4 uM protein, 0.1 uM dsDNA library, 30 min, room temperature, amylose pull-down; high values mean tight binding; settings: protein: recombinant; tags: His6-MBP; chain copies: 2; dsDNA, one strand shown
T1 sequence: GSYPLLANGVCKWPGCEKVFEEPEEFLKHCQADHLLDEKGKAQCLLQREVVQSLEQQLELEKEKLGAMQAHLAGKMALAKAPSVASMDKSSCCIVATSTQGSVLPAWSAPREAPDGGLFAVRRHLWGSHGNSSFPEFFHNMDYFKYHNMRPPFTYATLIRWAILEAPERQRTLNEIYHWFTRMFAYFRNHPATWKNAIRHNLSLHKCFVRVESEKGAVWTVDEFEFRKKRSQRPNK
Summary of the method: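 The N-terminus-lacking fragment of mouse FoxP3 or FoxP1 carried a His6-MBP tag and was expressed in E. coli. At 0.4 µM it was incubated with 0.1 µM Klenow-filled degenerate double-stranded DNA library for 30 min at room temperature in Tris pH 7.5 buffer with NaCl and MgCl2, and complexes were caught on amylose resin, washed three times, released with proteinase K, PCR-barcoded and Illumina-sequenced. Binding is reads-per-million enrichment of pull-down over input with replicates pooled.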

Sequence | binding signal
GATGATTGTTCTCCCAGCTGATGAATTTGCTGACTCGAGTAAACAAATTTTCCTAATCTTTCTGTTCAAGCGCCATCTAC | 5.1 RPM ratio (pull-down/input)
GATGATTGTTCTCCCAGCTGATGAATTTTATGTATCGAGTAAACAAATTTTCCTAATCTTTCTGTTCAAGCGCCATCTAC | 3.53 RPM ratio (pull-down/input)
GATGATTGTTCTCCCAGCTGATGAATTTGTTCTTTCGAGTAAACAAATTTTCCTAATCTTTCTGTTCAAGCGCCATCTAC | 2.28 RPM ratio (pull-down/input)
GATGATTGTTCTCCCAGCTGATGAATTTCAACGCTCGAGTAAACAAATTTTCCTAATCTTTCTGTTCAAGCGCCATCTAC | 0.363 RPM ratio (pull-down/input)
GATGATTGTTCTCCCAGCTGATGAATTGGCATTTTCGAGTAAACAAATTTTCCTAATCTTTCTGTTCAAGCGCCATCTAC | 3.38 RPM ratio (pull-down/input)
GATGATTGTTCTCCCAGCTGATGAATTCGATGCATCGAGTAAACAAATTTTCCTAATCTTTCTGTTCAAGCGCCATCTAC | 1.84 RPM ratio (pull-down/input)
GATGATTGTTCTCCCAGCTGATGAATTTATTGATTCGAGTAAACAAATTTTCCTAATCTTTCTGTTCAAGCGCCATCTAC | 5.78 RPM ratio (pull-down/input)
GATGATTGTTCTCCCAGCTGATGAATTGTGTCCCTCGAGTAAACAAATTTTCCTAATCTTTCTGTTCAAGCGCCATCTAC | 2.1 RPM ratio (pull-down/input)
GATGATTGTTCTCCCAGCTGATGAATTAATTTATTCGAGTAAACAAATTTTCCTAATCTTTCTGTTCAAGCGCCATCTAC | 2.61 RPM ratio (pull-down/input)
GATGATTGTTCTCCCAGCTGATGAATTTCCGTGGTCGAGTAAACAAATTTTCCTAATCTTTCTGTTCAAGCGCCATCTAC | 0.282 RPM ratio (pull-down/input)
GATGATTGTTCTCCCAGCTGATGAATTCGCCATTTCGAGTAAACAAATTTTCCTAATCTTTCTGTTCAAGCGCCATCTAC | 1.75 RPM ratio (pull-down/input)
GATGATTGTTCTCCCAGCTGATGAATTGGTTGCATCGAGTAAACAAATTTTCCTAATCTTTCTGTTCAAGCGCCATCTAC | 2.53 RPM ratio (pull-down/input)
GATGATTGTTCTCCCAGCTGATGAATTTTTCGCCTCGAGTAAACAAATTTTCCTAATCTTTCTGTTCAAGCGCCATCTAC | 0.467 RPM ratio (pull-down/input)
GATGATTGTTCTCCCAGCTGATGAATTGTATTTGTCGAGTAAACAAATTTTCCTAATCTTTCTGTTCAAGCGCCATCTAC | 6.43 RPM ratio (pull-down/input)
GATGATTGTTCTCCCAGCTGATGAATTTTTTTATTCGAGTAAACAAATTTTCCTAATCTTTCTGTTCAAGCGCCATCTAC | 0.313 RPM ratio (pull-down/input)
GATGATTGTTCTCCCAGCTGATGAATTGTGTGCATCGAGTAAACAAATTTTCCTAATCTTTCTGTTCAAGCGCCATCTAC | 2.8 RPM ratio (pull-down/input)
GATGATTGTTCTCCCAGCTGATGAATTTTTATTGTCGAGTAAACAAATTTTCCTAATCTTTCTGTTCAAGCGCCATCTAC | 0.972 RPM ratio (pull-down/input)
GATGATTGTTCTCCCAGCTGATGAATTGCTCACATCGAGTAAACAAATTTTCCTAATCTTTCTGTTCAAGCGCCATCTAC | 0.686 RPM ratio (pull-down/input)
GATGATTGTTCTCCCAGCTGATGAATTCGAGCATTCGAGTAAACAAATTTTCCTAATCTTTCTGTTCAAGCGCCATCTAC | 4.97 RPM ratio (pull-down/input)
GATGATTGTTCTCCCAGCTGATGAATTTTATGTGTCGAGTAAACAAATTTTCCTAATCTTTCTGTTCAAGCGCCATCTAC | 2.49 RPM ratio (pull-down/input)
GATGATTGTTCTCCCAGCTGATGAATTAGTCTTATCGAGTAAACAAATTTTCCTAATCTTTCTGTTCAAGCGCCATCTAC | 0.725 RPM ratio (pull-down/input)

Sequence | binding signal
GATGATTGTTCTCCCAGCTGATGAATTAATGAGATCGAGTAAACAAATTTTCCTAATCTTTCTGTTCAAGCGCCATCTAC | 0.246 RPM ratio (pull-down/input)
GATGATTGTTCTCCCAGCTGATGAATTCTGGCATTCGAGTAAACAAATTTTCCTAATCTTTCTGTTCAAGCGCCATCTAC | 4.83 RPM ratio (pull-down/input)
GATGATTGTTCTCCCAGCTGATGAATTTGCATCTTCGAGTAAACAAATTTTCCTAATCTTTCTGTTCAAGCGCCATCTAC | 7.16 RPM ratio (pull-down/input)
GATGATTGTTCTCCCAGCTGATGAATTCTTTTACTCGAGTAAACAAATTTTCCTAATCTTTCTGTTCAAGCGCCATCTAC | 0.312 RPM ratio (pull-down/input)
GATGATTGTTCTCCCAGCTGATGAATTTAAGCATTCGAGTAAACAAATTTTCCTAATCTTTCTGTTCAAGCGCCATCTAC | 5.65 RPM ratio (pull-down/input)
GATGATTGTTCTCCCAGCTGATGAATTTGGGTTGTCGAGTAAACAAATTTTCCTAATCTTTCTGTTCAAGCGCCATCTAC | 1.1 RPM ratio (pull-down/input)
GATGATTGTTCTCCCAGCTGATGAATTTTTTTAGTCGAGTAAACAAATTTTCCTAATCTTTCTGTTCAAGCGCCATCTAC | 0.273 RPM ratio (pull-down/input)
GATGATTGTTCTCCCAGCTGATGAATTTGCTTATTCGAGTAAACAAATTTTCCTAATCTTTCTGTTCAAGCGCCATCTAC | 6.84 RPM ratio (pull-down/input)
GATGATTGTTCTCCCAGCTGATGAATTGTTTATATCGAGTAAACAAATTTTCCTAATCTTTCTGTTCAAGCGCCATCTAC | 5.7 RPM ratio (pull-down/input)
GATGATTGTTCTCCCAGCTGATGAATTCGGCATTTCGAGTAAACAAATTTTCCTAATCTTTCTGTTCAAGCGCCATCTAC | 5.91 RPM ratio (pull-down/input)
GATGATTGTTCTCCCAGCTGATGAATTCACGTCATCGAGTAAACAAATTTTCCTAATCTTTCTGTTCAAGCGCCATCTAC | 0.59 RPM ratio (pull-down/input)
GATGATTGTTCTCCCAGCTGATGAATTTTTACGATCGAGTAAACAAATTTTCCTAATCTTTCTGTTCAAGCGCCATCTAC | 0.226 RPM ratio (pull-down/input)
GATGATTGTTCTCCCAGCTGATGAATTGCGTCATTCGAGTAAACAAATTTTCCTAATCTTTCTGTTCAAGCGCCATCTAC | 2.09 RPM ratio (pull-down/input)
GATGATTGTTCTCCCAGCTGATGAATTATCCCACTCGAGTAAACAAATTTTCCTAATCTTTCTGTTCAAGCGCCATCTAC | 0.322 RPM ratio (pull-down/input)
GATGATTGTTCTCCCAGCTGATGAATTGCATTGTTCGAGTAAACAAATTTTCCTAATCTTTCTGTTCAAGCGCCATCTAC | 4.05 RPM ratio (pull-down/input)
GATGATTGTTCTCCCAGCTGATGAATTGCCTGTGTCGAGTAAACAAATTTTCCTAATCTTTCTGTTCAAGCGCCATCTAC | 0.881 RPM ratio (pull-down/input)
GATGATTGTTCTCCCAGCTGATGAATTTTTTTGTTCGAGTAAACAAATTTTCCTAATCTTTCTGTTCAAGCGCCATCTAC | 0.472 RPM ratio (pull-down/input)
GATGATTGTTCTCCCAGCTGATGAATTTTGCATTTCGAGTAAACAAATTTTCCTAATCTTTCTGTTCAAGCGCCATCTAC | 6.44 RPM ratio (pull-down/input)
GATGATTGTTCTCCCAGCTGATGAATTCCCTGCCTCGAGTAAACAAATTTTCCTAATCTTTCTGTTCAAGCGCCATCTAC | 0.312 RPM ratio (pull-down/input)
GATGATTGTTCTCCCAGCTGATGAATTAAGCATCTCGAGTAAACAAATTTTCCTAATCTTTCTGTTCAAGCGCCATCTAC | 6.6 RPM ratio (pull-down/input)
GATGATTGTTCTCCCAGCTGATGAATTCAATTGTTCGAGTAAACAAATTTTCCTAATCTTTCTGTTCAAGCGCCATCTAC | 3.36 RPM ratio (pull-down/input)

Sequence | binding signal
GATGATTGTTCTCCCAGCTGATGAATTACTTACATCGAGTAAACAAATTTTCCTAATCTTTCTGTTCAAGCGCCATCTAC | 0.574 RPM ratio (pull-down/input)
GATGATTGTTCTCCCAGCTGATGAATTACGCCTGTCGAGTAAACAAATTTTCCTAATCTTTCTGTTCAAGCGCCATCTAC | 5.4 RPM ratio (pull-down/input)
GATGATTGTTCTCCCAGCTGATGAATTGCTGTTATCGAGTAAACAAATTTTCCTAATCTTTCTGTTCAAGCGCCATCTAC | 2.06 RPM ratio (pull-down/input)
GATGATTGTTCTCCCAGCTGATGAATTTATTTCTTCGAGTAAACAAATTTTCCTAATCTTTCTGTTCAAGCGCCATCTAC | 3.01 RPM ratio (pull-down/input)
GATGATTGTTCTCCCAGCTGATGAATTGTTTTCTTCGAGTAAACAAATTTTCCTAATCTTTCTGTTCAAGCGCCATCTAC | 4.15 RPM ratio (pull-down/input)
GATGATTGTTCTCCCAGCTGATGAATTGCTCTTGTCGAGTAAACAAATTTTCCTAATCTTTCTGTTCAAGCGCCATCTAC | 0.594 RPM ratio (pull-down/input)
GATGATTGTTCTCCCAGCTGATGAATTTACGCATTCGAGTAAACAAATTTTCCTAATCTTTCTGTTCAAGCGCCATCTAC | 6.38 RPM ratio (pull-down/input)
GATGATTGTTCTCCCAGCTGATGAATTTGGTTGTTCGAGTAAACAAATTTTCCTAATCTTTCTGTTCAAGCGCCATCTAC | 5.35 RPM ratio (pull-down/input)
GATGATTGTTCTCCCAGCTGATGAATTATGAATGTCGAGTAAACAAATTTTCCTAATCTTTCTGTTCAAGCGCCATCTAC | 1.04 RPM ratio (pull-down/input)
GATGATTGTTCTCCCAGCTGATGAATTGTGCCTCTCGAGTAAACAAATTTTCCTAATCTTTCTGTTCAAGCGCCATCTAC | 6.79 RPM ratio (pull-down/input)
GATGATTGTTCTCCCAGCTGATGAATTTCTCGCATCGAGTAAACAAATTTTCCTAATCTTTCTGTTCAAGCGCCATCTAC | 0.861 RPM ratio (pull-down/input)
GATGATTGTTCTCCCAGCTGATGAATTTTCCGCATCGAGTAAACAAATTTTCCTAATCTTTCTGTTCAAGCGCCATCTAC | 1.07 RPM ratio (pull-down/input)
GATGATTGTTCTCCCAGCTGATGAATTCTGGCCATCGAGTAAACAAATTTTCCTAATCTTTCTGTTCAAGCGCCATCTAC | 1.12 RPM ratio (pull-down/input)
GATGATTGTTCTCCCAGCTGATGAATTGGGACTGTCGAGTAAACAAATTTTCCTAATCTTTCTGTTCAAGCGCCATCTAC | 0.673 RPM ratio (pull-down/input)
GATGATTGTTCTCCCAGCTGATGAATTAACGGGTTCGAGTAAACAAATTTTCCTAATCTTTCTGTTCAAGCGCCATCTAC | 0.329 RPM ratio (pull-down/input)
GATGATTGTTCTCCCAGCTGATGAATTTGTCGGTTCGAGTAAACAAATTTTCCTAATCTTTCTGTTCAAGCGCCATCTAC | 3.1 RPM ratio (pull-down/input)
GATGATTGTTCTCCCAGCTGATGAATTTCTGTGATCGAGTAAACAAATTTTCCTAATCTTTCTGTTCAAGCGCCATCTAC | 0.408 RPM ratio (pull-down/input)
GATGATTGTTCTCCCAGCTGATGAATTAGTAGTATCGAGTAAACAAATTTTCCTAATCTTTCTGTTCAAGCGCCATCTAC | 2.45 RPM ratio (pull-down/input)
GATGATTGTTCTCCCAGCTGATGAATTCAACTGATCGAGTAAACAAATTTTCCTAATCTTTCTGTTCAAGCGCCATCTAC | 0.332 RPM ratio (pull-down/input)
GATGATTGTTCTCCCAGCTGATGAATTTAGCGCCTCGAGTAAACAAATTTTCCTAATCTTTCTGTTCAAGCGCCATCTAC | 1.56 RPM ratio (pull-down/input)
GATGATTGTTCTCCCAGCTGATGAATTCTGCAACTCGAGTAAACAAATTTTCCTAATCTTTCTGTTCAAGCGCCATCTAC | 5.96 RPM ratio (pull-down/input)
